Source: PubChem BioAssay (Tox21)
Results filed as inconclusive are left out. Activity calls are given as the source filed them. Unless noted, calls come from the whole dose curve; as a rule, active = well fitted curve in the direction sought with a large enough effect in the repeat runs; inconclusive = weak or mixed curves; inactive = no such curve, though single readings can be large; an effect the other way counts as inactive or inconclusive.

Assays:
[1] = qHTS assay to identify small molecule antagonists of the sonic hedgehog signaling (Shh) pathway (AID 1259369; calls by dose curve; note: nearly all actives have a fitted effect of over 45% in size; note: potency is the fitted concentration of half-maximal effect)
How it was run: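 Read-out is luminescence from a firefly luciferase gene controlled by the Gli1 response element, in 3T3Gli1-Luc cells pre-incubated 4hr then exposed to compounds and conditioned medium for 24hr.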

[2] = molecular target: Estrogen receptor beta (Homo sapiens) (UniProt Q92731); test: qHTS assay to identify small molecule antagonists of the estrogen receptor beta (ER-beta) signaling pathway (AID 1259378; active = well fitted inhibition curve with a large enough effect in the signal ratio in the repeat runs, not every such curve was filed as active; the % refers to the signal ratio)
Chain of Estrogen receptor beta (Homo sapiens) (Q92731 whole entry, looked up): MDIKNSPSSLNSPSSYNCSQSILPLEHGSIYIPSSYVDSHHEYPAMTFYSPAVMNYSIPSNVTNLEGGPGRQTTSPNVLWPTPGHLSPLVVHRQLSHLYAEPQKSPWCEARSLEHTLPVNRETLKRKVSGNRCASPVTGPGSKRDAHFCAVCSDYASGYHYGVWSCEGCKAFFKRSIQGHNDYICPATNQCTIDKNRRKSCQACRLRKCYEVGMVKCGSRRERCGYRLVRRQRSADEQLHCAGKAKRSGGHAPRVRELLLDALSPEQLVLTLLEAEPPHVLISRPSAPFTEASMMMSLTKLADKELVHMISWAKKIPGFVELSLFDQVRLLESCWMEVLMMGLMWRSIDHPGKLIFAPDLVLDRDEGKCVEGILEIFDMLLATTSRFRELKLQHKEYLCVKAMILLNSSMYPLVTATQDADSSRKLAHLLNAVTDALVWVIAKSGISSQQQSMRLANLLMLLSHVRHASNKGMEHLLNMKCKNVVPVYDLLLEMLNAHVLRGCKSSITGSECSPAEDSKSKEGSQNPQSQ
How it was run: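 ER-beta-UAS-bla HEK293T (GripTite) cells in 2% charcoal-stripped FBS medium were preincubated 6 hr at 37C, dosed with compound, then stimulated with 1 nM E2 (final) for 16 hr; beta-lactamase reporter read by B/G FRET fluorescence after 2 hr substrate loading.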

[3] = qHTS assay to identify small molecule agonists of the androgen receptor (AR) signaling pathway in the presence of an antagonist - cell viability counter screen (AID 1259379);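 note: MDA-kb2 human breast cancer cells carrying an MMTV luciferase reporter; series mostly up to about 92 µM; nearly all actives have a fitted effect of over 25% in size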
How it was run: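 Each compound was tested at 15 concentrations on MDA-kb2 cells in the presence of 3.0uM nilutamide. Viability was measured by CellTiter-Fluor fluorescence after a 16 hr incubation at 37C in a CO2-free atmosphere.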

[4] = qHTS assay to identify small molecule agonists of the estrogen receptor beta (ER-beta) signaling pathway - cell viability counter screen (AID 1259380); note: nearly all actives have a fitted effect of over 30% in size
How it was run: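 Compounds dissolved in DMSO were pin-transferred onto ER-beta-UAS-bla HEK293T cells that had settled 6 hr, and exposure ran 16 hr at 37C. Following the reporter read, CellTiter-Glo luminescence after 30 min at room temperature indicated cytotoxicity.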

[5] = molecular target: Androgen receptor (Homo sapiens) (UniProt P10275); test: qHTS assay to identify small molecule agonists of the androgen receptor (AR) signaling pathway in the presence of an antagonist (AID 1259381; calls by dose curve; note: nearly all actives have a fitted effect of over 15% in size; note: potency is the fitted concentration of half-maximal effect)
Chain of Androgen receptor (Homo sapiens) (P10275 whole entry, looked up): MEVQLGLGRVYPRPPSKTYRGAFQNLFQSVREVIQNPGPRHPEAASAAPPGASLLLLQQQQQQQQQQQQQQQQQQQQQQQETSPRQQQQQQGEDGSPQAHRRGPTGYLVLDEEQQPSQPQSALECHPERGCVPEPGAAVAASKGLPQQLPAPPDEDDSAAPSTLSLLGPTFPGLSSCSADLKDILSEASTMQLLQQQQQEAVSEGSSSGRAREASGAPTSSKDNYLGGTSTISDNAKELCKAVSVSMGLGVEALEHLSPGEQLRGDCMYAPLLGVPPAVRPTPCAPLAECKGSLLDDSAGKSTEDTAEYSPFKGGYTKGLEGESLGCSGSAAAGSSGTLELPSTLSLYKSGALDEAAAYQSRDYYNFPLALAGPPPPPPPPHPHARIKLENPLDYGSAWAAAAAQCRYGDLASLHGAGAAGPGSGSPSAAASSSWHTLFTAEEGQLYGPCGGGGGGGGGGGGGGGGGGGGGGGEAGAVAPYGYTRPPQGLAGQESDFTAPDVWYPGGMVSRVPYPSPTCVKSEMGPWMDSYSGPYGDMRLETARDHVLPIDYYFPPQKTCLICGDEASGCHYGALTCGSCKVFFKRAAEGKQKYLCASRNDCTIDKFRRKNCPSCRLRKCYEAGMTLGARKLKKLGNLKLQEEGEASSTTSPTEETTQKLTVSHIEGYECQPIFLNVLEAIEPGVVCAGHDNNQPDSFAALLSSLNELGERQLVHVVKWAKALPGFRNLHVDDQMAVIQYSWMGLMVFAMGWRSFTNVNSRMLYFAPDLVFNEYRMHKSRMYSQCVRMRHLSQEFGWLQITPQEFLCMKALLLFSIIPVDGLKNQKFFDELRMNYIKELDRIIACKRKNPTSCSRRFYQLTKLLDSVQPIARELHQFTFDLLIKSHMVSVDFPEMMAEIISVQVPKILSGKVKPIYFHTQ
How it was run: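 Plated MDA-kb2 cells (3,000/well) were pre-incubated 5hr, given nilutamide (3.0uM final) or buffer, then dosed with compounds in DMSO at 15 concentrations. Luciferase activity was quantified by luminescence after 16hr at 37C.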

[6] = qHTS assay to identify small molecule antagonists of the estrogen receptor beta (ER-beta) signaling pathway - cell viability counter screen (AID 1259382); note: series mostly up to about 92 µM; nearly all actives have a fitted effect of over 55% in size
How it was run: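 CellTiter-Glo ATP luminescence measured after the LiveBLAzer read in the same wells; ER-beta-UAS-bla HEK293T cells, 16 hr compound treatment with 1nM 17-beta-estradiol agonist at 37C, 5% CO2.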

[7] = qHTS assay to identify small molecule agonists or antagonists of the thyroid stimulating hormone receptor (TSHR) signaling pathway - wild type cell line counter screen (AID 1259384; calls by dose curve)
How it was run: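 Wild-type HEK293 cells were plated 18 h at 37 C/5% CO2, pin-dosed with compound plus Ro20-1724 medium, held 30 min at room temperature, then given cAMP-d2 and anti-cAMP-cryptate; fluorescence was read after 1 h. Fifteen concentrations, triplicate.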

[8] = molecular target: Thyrotropin receptor (Homo sapiens) (UniProt P16473); test: qHTS assay to identify small molecule antagonists of the thyroid stimulating hormone receptor (TSHR) signaling pathway (AID 1259385; calls by dose curve; note: nearly all actives have a fitted effect of over 20% in size)
Chain of Thyrotropin receptor (Homo sapiens) (P16473 whole entry, looked up): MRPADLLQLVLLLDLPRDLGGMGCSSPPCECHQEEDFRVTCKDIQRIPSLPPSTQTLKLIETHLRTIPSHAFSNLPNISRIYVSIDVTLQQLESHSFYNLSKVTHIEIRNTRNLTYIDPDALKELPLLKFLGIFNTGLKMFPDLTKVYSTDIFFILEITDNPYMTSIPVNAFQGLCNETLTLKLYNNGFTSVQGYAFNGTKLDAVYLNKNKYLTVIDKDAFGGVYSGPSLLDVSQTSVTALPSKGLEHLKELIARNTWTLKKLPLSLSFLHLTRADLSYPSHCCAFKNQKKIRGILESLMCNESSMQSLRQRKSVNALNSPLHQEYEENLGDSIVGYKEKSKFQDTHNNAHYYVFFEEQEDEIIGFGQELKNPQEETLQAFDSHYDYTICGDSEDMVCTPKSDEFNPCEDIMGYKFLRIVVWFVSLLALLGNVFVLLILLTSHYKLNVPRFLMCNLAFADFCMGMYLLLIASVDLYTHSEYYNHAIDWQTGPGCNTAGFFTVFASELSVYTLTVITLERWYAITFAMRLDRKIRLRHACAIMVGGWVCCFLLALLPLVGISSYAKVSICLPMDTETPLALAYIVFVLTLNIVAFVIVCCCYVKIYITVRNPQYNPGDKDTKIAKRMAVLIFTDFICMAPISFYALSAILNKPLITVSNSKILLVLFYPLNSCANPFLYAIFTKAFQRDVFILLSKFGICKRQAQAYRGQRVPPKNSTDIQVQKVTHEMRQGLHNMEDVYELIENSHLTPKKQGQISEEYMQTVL
How it was run: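 TSHR-HEK293 cells were plated and held 18 h at 37C/5% CO2, then given compound plus Ro20-1724 and stimulated with TSH at 1.5 ng/mL final. After 30 min at room temperature, cAMP was detected with cAMP-d2/anti-cAMP-cryptate (1 h) by fluorescence.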

[9] = qHTS assay to identify small molecule agonists of the estrogen receptor alpha (ER-alpha) signaling pathway in the presence of an antagonist - cell viability counter screen (AID 1259386);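 note: series mostly up to about 92 µM; cells exposed to compounds for 22 h at 37 °C before the viability read; nearly all actives have a fitted effect of over 30% in size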
How it was run: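 Using estrogen-depleted VM7Luc4E2 cells, the 15-concentration compound series was applied together with 10.0nM ICI-182,780 and incubated 22hr at 37C/5% CO2. Cell viability was then scored by CellTiter-Fluor.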

[10] = molecular target: Progesterone receptor (Homo sapiens) (UniProt P06401); test: qHTS assay to identify small molecule agonists of the progesterone receptor (PR) signaling pathway (AID 1346784; calls by dose curve; note: nearly all actives have a fitted effect of over 30% in size)
Chain of Progesterone receptor (Homo sapiens) (P06401 whole entry, looked up): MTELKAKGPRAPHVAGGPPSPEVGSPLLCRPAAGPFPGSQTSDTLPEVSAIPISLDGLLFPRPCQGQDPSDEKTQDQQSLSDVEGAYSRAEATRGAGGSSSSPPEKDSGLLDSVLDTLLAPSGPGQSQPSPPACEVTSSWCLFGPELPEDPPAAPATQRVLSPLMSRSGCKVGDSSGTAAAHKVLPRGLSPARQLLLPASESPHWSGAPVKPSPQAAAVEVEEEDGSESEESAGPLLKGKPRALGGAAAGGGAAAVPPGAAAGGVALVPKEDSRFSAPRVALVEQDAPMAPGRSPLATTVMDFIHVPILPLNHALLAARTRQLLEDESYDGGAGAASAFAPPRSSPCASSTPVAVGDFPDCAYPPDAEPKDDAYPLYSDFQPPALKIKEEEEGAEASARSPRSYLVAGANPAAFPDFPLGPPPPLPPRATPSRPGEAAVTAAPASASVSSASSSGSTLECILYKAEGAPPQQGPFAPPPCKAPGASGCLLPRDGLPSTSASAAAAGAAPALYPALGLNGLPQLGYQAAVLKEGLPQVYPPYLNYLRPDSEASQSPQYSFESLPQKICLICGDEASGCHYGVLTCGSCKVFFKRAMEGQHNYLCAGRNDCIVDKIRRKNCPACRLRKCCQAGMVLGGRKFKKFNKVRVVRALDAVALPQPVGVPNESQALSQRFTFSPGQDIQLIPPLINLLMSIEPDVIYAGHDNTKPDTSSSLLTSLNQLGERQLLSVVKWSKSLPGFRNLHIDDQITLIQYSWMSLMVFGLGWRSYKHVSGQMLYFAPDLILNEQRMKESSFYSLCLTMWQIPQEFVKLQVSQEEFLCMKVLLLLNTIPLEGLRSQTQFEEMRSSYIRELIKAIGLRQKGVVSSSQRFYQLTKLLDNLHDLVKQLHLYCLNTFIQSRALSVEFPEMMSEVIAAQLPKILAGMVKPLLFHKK
How it was run: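 HEK 293T PR-UAS-bla reporter cells, 2% charcoal-stripped FBS; 6 hr settle at 37C/5% CO2, compound (DMSO) 16 hr, LiveBLAzer B/G FRET substrate 2 hr RT, fluorescence intensity read.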

[11] = molecular target: Progesterone receptor (Homo sapiens) (UniProt P06401); test: qHTS assay to identify small molecule antagonists of the progesterone receptor (PR) signaling pathway (AID 1346795; active = well fitted inhibition curve with a large enough effect in the signal ratio in the repeat runs, not every such curve was filed as active; the % refers to the signal ratio)
How it was run: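 Beta-lactamase reporter, HEK293T PR-UAS-bla line; 2% charcoal-stripped FBS; 6 hr pre-incubation, 37C/5% CO2. Compound + R5020 1 nM final, 16 hr. LiveBLAzer B/G FRET substrate, 2 hr RT; fluorescence intensity read.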

[12] = qHTS assay to identify small molecule agonists of the progesterone receptor (PR) signaling pathway - cell viability counter screen (AID 1346799; calls by dose curve; note: nearly all actives have a fitted effect of over 45% in size)
How it was run: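 HEK293T PR-UAS-bla, 3,000 cells/well, 2% charcoal-stripped FBS; 6 h settle, compound 16 h at 37C/5% CO2; LiveBLAzer 2 h RT, then CellTiter-Glo 30 min RT, luminescence read.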

[13] = qHTS assay to identify small molecule antagonists of the TGF-beta/Smad signaling pathway - cell viability counter screen (AID 1346824); note: nearly all actives have a fitted effect of over 50% in size
How it was run: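 SBE-bla HEK 293T cells were plated overnight at 37 C, then given compounds in DMSO plus TGF-beta1 (added as 0.25 ng/mL solution) for 5 hr. After the bla read, CellTiter-Glo was added to the same wells and luminescence read after 30 min at room temperature.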

[14] = qHTS assay to identify small molecule agonists of the TGF-beta/Smad signaling pathway - cell viability counter screen (AID 1346829); note: top concentration of the series differs between compounds; nearly all actives have a fitted effect of over 45% in size
How it was run: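 Luminescence from CellTiter-Glo, read after a 30 min room-temperature incubation, gives cell viability of SBE-bla HEK 293T cells treated 5 hr with compounds at 37 C.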

[15] = qHTS assay to identify small molecule agonists of the TGF-beta/Smad signaling pathway (AID 1346859; active = well fitted activation curve with a large enough effect in the signal ratio in the repeat runs, not every such curve was filed as active; the % refers to the signal ratio; note: series mostly up to about 77 µM)
How it was run: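 Read-out: fluorescence at 460 and 530 nm (405 nm excitation) after a 2 hr room-temperature incubation with beta-lactamase FRET substrate. SBE-bla HEK 293T cells had been treated with test compounds for 5 hr at 37 C.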

[16] = molecular target: Thyrotropin-releasing hormone receptor (Homo sapiens) (UniProt P34981); test: qHTS assay to identify small molecule antagonists of the thyrotropin-releasing hormone receptor (TRHR) signaling pathway (AID 1346877; active = well fitted inhibition curve with a large enough effect in the repeat runs, not every such curve was filed as active; note: series mostly up to about 51 µM)
Chain of Thyrotropin-releasing hormone receptor (Homo sapiens) (P34981 whole entry, looked up): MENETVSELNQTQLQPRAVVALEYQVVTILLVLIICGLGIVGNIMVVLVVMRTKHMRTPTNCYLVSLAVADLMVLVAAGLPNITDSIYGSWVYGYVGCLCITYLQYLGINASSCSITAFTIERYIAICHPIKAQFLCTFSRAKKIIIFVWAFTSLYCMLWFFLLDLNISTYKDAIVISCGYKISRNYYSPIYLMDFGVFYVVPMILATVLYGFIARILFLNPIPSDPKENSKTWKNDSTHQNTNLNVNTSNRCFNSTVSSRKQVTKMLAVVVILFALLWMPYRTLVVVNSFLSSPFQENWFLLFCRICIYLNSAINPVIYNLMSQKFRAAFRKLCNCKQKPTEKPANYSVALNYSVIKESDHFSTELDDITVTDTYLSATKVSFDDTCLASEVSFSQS
How it was run: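 Calcium signal in dye-loaded TRHR/HEK293 cells; compounds added 5 min before TRH (1 nM final); fluorescence monitored 3 min at 1 s steps.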

[17] = molecular target: Thyrotropin-releasing hormone receptor (Homo sapiens) (UniProt P34981); test: qHTS assay to identify small molecule agonists of the thyrotropin-releasing hormone receptor (TRHR) signaling pathway (AID 1346891; calls by dose curve;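 note: HEK293 cells expressing TRHR with calcium dye readout; series mostly up to about 58 µM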)
How it was run: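 HEK293/TRHR cells, 1500 per well, 18 h 37 °C; Ca dye 2 h 37 °C; pin-tool compound addition (agonist mode); kinetic fluorescence 3 min, 1 s reads; 15 concentrations, triplicate.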

[18] = molecular target: Estrogen receptor (Homo sapiens) (UniProt P03372); test: qHTS assay to identify small molecule agonists of the estrogen receptor alpha (ER-alpha) signaling pathway in the presence of an antagonist (AID 1259383; calls by dose curve; note: top concentration of the series differs between compounds; nearly all actives have a fitted effect of over 15% in size)
Chain of Estrogen receptor (Homo sapiens) (P03372 whole entry, looked up): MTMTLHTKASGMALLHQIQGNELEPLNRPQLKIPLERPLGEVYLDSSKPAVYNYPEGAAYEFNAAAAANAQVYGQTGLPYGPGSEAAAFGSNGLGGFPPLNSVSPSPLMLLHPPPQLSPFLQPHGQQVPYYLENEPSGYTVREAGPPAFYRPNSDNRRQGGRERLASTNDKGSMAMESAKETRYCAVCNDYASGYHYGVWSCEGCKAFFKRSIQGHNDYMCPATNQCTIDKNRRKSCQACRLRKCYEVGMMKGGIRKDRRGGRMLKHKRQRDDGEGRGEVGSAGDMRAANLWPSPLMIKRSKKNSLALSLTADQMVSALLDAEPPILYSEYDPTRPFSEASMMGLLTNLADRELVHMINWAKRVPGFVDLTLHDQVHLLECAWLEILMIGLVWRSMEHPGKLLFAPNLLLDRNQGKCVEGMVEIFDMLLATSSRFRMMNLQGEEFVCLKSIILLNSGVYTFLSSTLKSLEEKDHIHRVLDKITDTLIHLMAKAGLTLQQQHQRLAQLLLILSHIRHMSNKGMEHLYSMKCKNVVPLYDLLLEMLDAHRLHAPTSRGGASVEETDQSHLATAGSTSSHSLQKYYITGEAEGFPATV
How it was run: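 Luminescent ERE-luciferase reporter, VM7Luc4E2 cells (endogenous ER-alpha); 10.0nM ICI-182,780 final; 15-point compound titration; 22hr at 37C; ONE-Glo, 30min RT.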

[19] = qHTS assay to identify small molecule antagonists of the progesterone receptor (PR) signaling pathway - cell viability counter screen (AID 1346798); note: series mostly up to about 92 µM; nearly all actives have a fitted effect of over 50% in size
How it was run: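 Luminescence readout (CellTiter-Glo, 30 min, RT) of viability in PR-UAS-bla HEK293T cells exposed to compound and R5020 agonist for 16 hr at 37C, 5% CO2; run in the same wells as the beta-lactamase reporter read.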

Measured: Potency

CCCCNc1ccccc1
not listed: [18] | [19]
inactive: all other assays above

CNc1ncnc2nc[nH]c12
not listed: [2] | [5]
inactive: all other assays above

CSc1ccc(C=O)cc1
not listed: [5] | [16] | [17] | [18]
inactive: all other assays above

NS(=O)(=O)c1cc(C2(O)NC(=O)c3ccccc32)ccc1Cl (stereo not drawn)
not listed: [4] | [5] | [7] | [11] | [13] | [18]
inactive: all other assays above

OC1OC[C@@H](O)[C@H](O)[C@H]1O (stereo partly drawn)
not listed: [5] | [7] | [8] | [13] | [18]
inactive: all other assays above

NC(=O)c1ncn([C@@H]2O[C@H](CO)[C@@H](O)[C@H]2O)c1N
not listed: [2] | [5]
inactive: all other assays above

NC1CCN(c2cccc(Cl)n2)CC1
active: [1] 1330 nM
not listed: [7] | [8] | [18]
inactive: all other assays above

CCCC(=O)O[C@]1(C(=O)CCl)[C@@H](C)C[C@H]2[C@@H]3CCC4=CC(=O)C=C[C@]4(C)[C@@]3(F)C(=O)C[C@@]21C
active: [5] 4.7 nM
not listed: [2] | [8] | [10] | [11] | [12] | [19]
inactive: all other assays above

O=C1C(CCS(=O)c2ccccc2)C(=O)N(c2ccccc2)N1c1ccccc1 (stereo not drawn)
not listed: [2] | [5] | [7] | [8] | [13]
inactive: all other assays above

c1ccc2cnncc2c1
not listed: [2] | [5] | [18]
inactive: all other assays above

CC(C)COC(=O)c1ccccc1O
not listed: [2] | [5] | [8]
inactive: all other assays above

CC(C)[C@H](N)C(=O)OCCOCn1cnc2c(=O)[nH]c(N)nc21
not listed: [2] | [5] | [18]
inactive: all other assays above

CC(C)N1C(=O)c2ccccc2C1=O
not listed: [2] | [5] | [8] | [16] | [17]
inactive: all other assays above

C=CC(=O)OCCCCCC
not listed: [2] | [5] | [7] | [8] | [18]
inactive: all other assays above

NC(=O)CCCCC1CCSS1 (stereo not drawn)
not listed: [2] | [5] | [8]
inactive: all other assays above
